Holding throughout (experiment): DAPPL (digital affinity profiling via proximity ligation, sequencing); 10 mM Tris-HCl pH 7.5, 50 mM NaCl, 1 mM DTT, 4% glycerol, room temperature, 30 min; GST-TFs on glutathione beads, 16-mer random dsDNA library, 0.1% formaldehyde crosslink after washing; high values mean tight binding
Settings in all cases: protein: recombinant; tags: N-terminal GST; dsDNA, one strand shown

One test has as its target T1, FLI1 (Homo sapiens, UniProt Q01543 1-452).
T1 sequence: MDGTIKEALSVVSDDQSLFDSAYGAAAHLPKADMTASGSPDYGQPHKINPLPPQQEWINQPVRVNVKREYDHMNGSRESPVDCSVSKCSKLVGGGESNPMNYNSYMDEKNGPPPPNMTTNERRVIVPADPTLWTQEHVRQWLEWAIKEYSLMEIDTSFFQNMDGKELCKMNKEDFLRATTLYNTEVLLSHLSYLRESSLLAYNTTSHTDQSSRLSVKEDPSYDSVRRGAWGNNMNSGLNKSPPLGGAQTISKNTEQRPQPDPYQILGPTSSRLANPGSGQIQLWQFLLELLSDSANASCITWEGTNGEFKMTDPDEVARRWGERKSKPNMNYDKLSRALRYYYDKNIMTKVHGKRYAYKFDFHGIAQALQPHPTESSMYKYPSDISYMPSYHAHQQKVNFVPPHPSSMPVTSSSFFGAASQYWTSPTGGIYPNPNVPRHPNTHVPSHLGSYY
The procedure, abridged: (§1)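 Human transcription factors fused to GST were expressed in yeast, captured on glutathione beads, given DNA barcodes and pooled with a GST-only negative control. Pools were incubated with 200 nmole of a 16-mer random double-stranded DNA library in Tris/NaCl/DTT/glycerol buffer at room temperature for 30 min. They were then washed, crosslinked with 0.1% formaldehyde, proximity-ligated (BsaI/T4 ligase, 1 h, 37 °C), PCR-amplified and sequenced on an Illumina NextSeq500. Binding signal is each 6-mer's read frequency for a factor divided by its frequency for the GST control.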

The target in another test is T2, ELK1 (Homo sapiens, UniProt P19419 1-428).
T2 sequence: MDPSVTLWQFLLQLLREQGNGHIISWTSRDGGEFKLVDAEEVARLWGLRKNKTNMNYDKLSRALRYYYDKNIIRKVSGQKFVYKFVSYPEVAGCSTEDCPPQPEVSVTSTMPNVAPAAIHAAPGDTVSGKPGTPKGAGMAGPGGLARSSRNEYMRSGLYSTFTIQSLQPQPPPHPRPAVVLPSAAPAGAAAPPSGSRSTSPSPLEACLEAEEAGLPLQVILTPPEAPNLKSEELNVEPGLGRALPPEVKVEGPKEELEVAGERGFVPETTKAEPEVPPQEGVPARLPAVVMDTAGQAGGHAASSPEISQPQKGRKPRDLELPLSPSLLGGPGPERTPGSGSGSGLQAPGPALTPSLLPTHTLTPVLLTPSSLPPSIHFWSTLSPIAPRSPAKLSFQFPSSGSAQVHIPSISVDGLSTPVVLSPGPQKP
The procedure, abridged: as §1

In the next test the target is T3, GABPA (Homo sapiens, UniProt Q06546 1-454).
T3 sequence: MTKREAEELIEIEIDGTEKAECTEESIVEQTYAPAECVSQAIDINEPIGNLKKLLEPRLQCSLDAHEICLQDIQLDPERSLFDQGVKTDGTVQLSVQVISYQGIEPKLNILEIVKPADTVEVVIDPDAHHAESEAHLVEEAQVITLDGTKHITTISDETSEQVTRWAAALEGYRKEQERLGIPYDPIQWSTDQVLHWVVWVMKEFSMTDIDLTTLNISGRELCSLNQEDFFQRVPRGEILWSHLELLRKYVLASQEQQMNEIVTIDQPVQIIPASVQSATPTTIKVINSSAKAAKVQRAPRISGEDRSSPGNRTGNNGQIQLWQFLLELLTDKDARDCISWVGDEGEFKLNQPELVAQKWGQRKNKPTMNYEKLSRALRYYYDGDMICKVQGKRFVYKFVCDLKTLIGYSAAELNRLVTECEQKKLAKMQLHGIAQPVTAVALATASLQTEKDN
The method, boiled down: as §1

For the next test, the target named is T4, ERG (Homo sapiens, UniProt P11308 1-479).
T4 sequence: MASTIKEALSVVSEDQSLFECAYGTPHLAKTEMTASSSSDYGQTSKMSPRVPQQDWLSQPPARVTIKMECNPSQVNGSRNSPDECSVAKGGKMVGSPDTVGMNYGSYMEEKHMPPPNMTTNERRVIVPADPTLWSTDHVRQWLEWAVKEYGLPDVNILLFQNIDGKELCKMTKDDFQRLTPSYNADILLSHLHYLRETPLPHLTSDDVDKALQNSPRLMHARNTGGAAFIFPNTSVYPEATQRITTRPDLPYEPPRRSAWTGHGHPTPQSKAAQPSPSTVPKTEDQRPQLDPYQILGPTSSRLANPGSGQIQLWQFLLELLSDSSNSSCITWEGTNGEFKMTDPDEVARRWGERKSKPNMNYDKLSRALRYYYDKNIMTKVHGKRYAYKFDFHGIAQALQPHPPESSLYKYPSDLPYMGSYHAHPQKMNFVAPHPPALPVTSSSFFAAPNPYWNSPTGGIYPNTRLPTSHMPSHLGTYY
The procedure, abridged:
as §1

For a further test, the target named is ELF1 (Homo sapiens, UniProt P32519 1-619). The procedure, abridged: as §1
ELF1, sequence (P32519 whole entry): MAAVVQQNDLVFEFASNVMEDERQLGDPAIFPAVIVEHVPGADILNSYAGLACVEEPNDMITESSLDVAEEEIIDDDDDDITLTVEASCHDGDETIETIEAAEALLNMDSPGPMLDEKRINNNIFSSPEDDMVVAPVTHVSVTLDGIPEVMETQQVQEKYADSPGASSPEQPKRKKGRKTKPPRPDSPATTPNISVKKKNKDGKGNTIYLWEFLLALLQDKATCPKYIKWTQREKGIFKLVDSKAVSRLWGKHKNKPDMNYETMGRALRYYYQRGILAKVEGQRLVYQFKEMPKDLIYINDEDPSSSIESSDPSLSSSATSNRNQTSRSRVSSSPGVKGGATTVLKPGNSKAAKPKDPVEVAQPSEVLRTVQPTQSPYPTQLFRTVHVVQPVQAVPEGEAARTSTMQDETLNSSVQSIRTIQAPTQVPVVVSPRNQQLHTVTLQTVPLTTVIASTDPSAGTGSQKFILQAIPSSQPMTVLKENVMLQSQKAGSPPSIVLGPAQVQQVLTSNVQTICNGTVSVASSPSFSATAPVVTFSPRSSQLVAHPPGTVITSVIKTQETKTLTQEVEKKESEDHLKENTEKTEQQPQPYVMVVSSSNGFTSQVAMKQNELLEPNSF
The next test deals with T5, EHF (Homo sapiens, UniProt Q9NZC4 1-300).
T5 sequence: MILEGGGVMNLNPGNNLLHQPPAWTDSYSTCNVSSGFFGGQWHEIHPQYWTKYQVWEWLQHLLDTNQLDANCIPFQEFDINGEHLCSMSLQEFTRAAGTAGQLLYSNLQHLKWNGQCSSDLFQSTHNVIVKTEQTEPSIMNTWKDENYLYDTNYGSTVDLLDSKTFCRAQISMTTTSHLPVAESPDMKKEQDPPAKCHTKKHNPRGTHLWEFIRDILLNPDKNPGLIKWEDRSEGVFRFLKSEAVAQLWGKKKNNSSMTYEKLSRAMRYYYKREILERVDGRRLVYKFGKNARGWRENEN
The method, boiled down:
as §1

The next test addresses SPI1 (Homo sapiens, UniProt P17947 1-270). The method, boiled down:
as §1

In the next test the target is SPIB (Homo sapiens, UniProt Q01892 1-262). The method, boiled down:
as §1

The target of another test is T6, ELK3 (Homo sapiens, UniProt P41970 1-407).
T6 sequence: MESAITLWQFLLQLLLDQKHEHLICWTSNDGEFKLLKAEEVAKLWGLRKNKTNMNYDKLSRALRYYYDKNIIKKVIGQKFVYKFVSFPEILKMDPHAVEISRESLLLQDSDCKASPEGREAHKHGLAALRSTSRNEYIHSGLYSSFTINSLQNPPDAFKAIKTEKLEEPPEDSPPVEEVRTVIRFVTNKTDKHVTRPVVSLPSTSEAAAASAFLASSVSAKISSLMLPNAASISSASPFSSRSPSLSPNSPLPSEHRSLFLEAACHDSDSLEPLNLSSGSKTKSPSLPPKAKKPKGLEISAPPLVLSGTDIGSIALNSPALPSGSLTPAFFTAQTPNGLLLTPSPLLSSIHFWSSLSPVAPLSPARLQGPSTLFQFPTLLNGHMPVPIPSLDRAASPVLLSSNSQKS
The procedure, abridged: as §1

SPIB, sequence (Q01892 whole entry): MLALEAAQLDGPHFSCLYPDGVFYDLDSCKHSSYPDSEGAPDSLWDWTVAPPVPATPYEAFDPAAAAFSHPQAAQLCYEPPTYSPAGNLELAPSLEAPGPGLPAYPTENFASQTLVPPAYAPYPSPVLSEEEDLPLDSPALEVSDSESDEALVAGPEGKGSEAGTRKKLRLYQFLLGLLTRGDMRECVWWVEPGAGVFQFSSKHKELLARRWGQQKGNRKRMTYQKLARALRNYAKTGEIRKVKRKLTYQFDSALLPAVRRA

Turning to AAGTGG, the binding signal is 1.09 fold enrichment (6-mer frequency, TF over GST control) with FLI1; 1.19 fold enrichment (6-mer frequency, TF over GST control) with ELK1; 1.22 fold enrichment (6-mer frequency, TF over GST control) in the test with GABPA; 1.16 fold enrichment (6-mer frequency, TF over GST control) in the test with ERG; 1.17 fold enrichment (6-mer frequency, TF over GST control) in the test with ELF1; 1.24 fold enrichment (6-mer frequency, TF over GST control) in the test with EHF. In addition, the binding signal in the test with SPI1 is 1.5 fold enrichment (6-mer frequency, TF over GST control); with SPIB it was 1.26 fold enrichment (6-mer frequency, TF over GST control); in the test with ELK3 it was 1.33 fold enrichment (6-mer frequency, TF over GST control).

Take CGCTCT: the binding signal with FLI1 is 1.39 fold enrichment (6-mer frequency, TF over GST control); with ELK1, 1.25 fold enrichment (6-mer frequency, TF over GST control); with GABPA, 1.34 fold enrichment (6-mer frequency, TF over GST control); with ERG, 1.21 fold enrichment (6-mer frequency, TF over GST control); with ELF1 it was 1.3 fold enrichment (6-mer frequency, TF over GST control); in the test with EHF, 1.21 fold enrichment (6-mer frequency, TF over GST control). Besides, the binding signal was 1.21 fold enrichment (6-mer frequency, TF over GST control) in the test with SPI1; 1.16 fold enrichment (6-mer frequency, TF over GST control) in the test with SPIB; 1.18 fold enrichment (6-mer frequency, TF over GST control) with ELK3.

On to CGTCCC, for which the binding signal in the test with FLI1 is 1.3 fold enrichment (6-mer frequency, TF over GST control); with ELK1, 1.39 fold enrichment (6-mer frequency, TF over GST control); in the test with GABPA, 1.42 fold enrichment (6-mer frequency, TF over GST control); with ERG, 1.37 fold enrichment (6-mer frequency, TF over GST control); in the test with ELF1, 1.36 fold enrichment (6-mer frequency, TF over GST control); with EHF, 1.44 fold enrichment (6-mer frequency, TF over GST control). In addition, the binding signal with SPI1 was 1.23 fold enrichment (6-mer frequency, TF over GST control); with SPIB, 1.31 fold enrichment (6-mer frequency, TF over GST control); with ELK3, 1.57 fold enrichment (6-mer frequency, TF over GST control).

In the case of CTATTG, the binding signal with FLI1 was 1.33 fold enrichment (6-mer frequency, TF over GST control); with ELK1, 1.33 fold enrichment (6-mer frequency, TF over GST control); with GABPA it was 1.31 fold enrichment (6-mer frequency, TF over GST control); with ERG, 1.3 fold enrichment (6-mer frequency, TF over GST control); in the test with ELF1 it was 1.37 fold enrichment (6-mer frequency, TF over GST control); with EHF, 1.28 fold enrichment (6-mer frequency, TF over GST control). The binding signal with SPI1 was 1.26 fold enrichment (6-mer frequency, TF over GST control); with SPIB it was 1.2 fold enrichment (6-mer frequency, TF over GST control); in the test with ELK3 it was 1.23 fold enrichment (6-mer frequency, TF over GST control).

For the sequence AGCCCT, the binding signal with FLI1 was 1.03 fold enrichment (6-mer frequency, TF over GST control); with ELK1, 1.14 fold enrichment (6-mer frequency, TF over GST control); with GABPA it was 1.11 fold enrichment (6-mer frequency, TF over GST control); with ERG it was 1.09 fold enrichment (6-mer frequency, TF over GST control); with ELF1 it was 1.07 fold enrichment (6-mer frequency, TF over GST control); in the test with EHF, 1.18 fold enrichment (6-mer frequency, TF over GST control). Further, the binding signal is 1.09 fold enrichment (6-mer frequency, TF over GST control) in the test with SPI1; 1.14 fold enrichment (6-mer frequency, TF over GST control) with SPIB; 1.07 fold enrichment (6-mer frequency, TF over GST control) in the test with ELK3.

GCCTTT: the binding signal with FLI1 was 1.33 fold enrichment (6-mer frequency, TF over GST control); with ELK1, 1.3 fold enrichment (6-mer frequency, TF over GST control); with GABPA, 1.32 fold enrichment (6-mer frequency, TF over GST control); in the test with ERG, 1.2 fold enrichment (6-mer frequency, TF over GST control); in the test with ELF1, 1.28 fold enrichment (6-mer frequency, TF over GST control); in the test with EHF it was 1.35 fold enrichment (6-mer frequency, TF over GST control). In addition, the binding signal with SPI1 is 1.49 fold enrichment (6-mer frequency, TF over GST control); with SPIB it was 1.35 fold enrichment (6-mer frequency, TF over GST control); with ELK3, 1.27 fold enrichment (6-mer frequency, TF over GST control).

As for TAGGCT, the binding signal with FLI1 was 1.22 fold enrichment (6-mer frequency, TF over GST control); with ELK1 it was 1.18 fold enrichment (6-mer frequency, TF over GST control); with GABPA it was 1.3 fold enrichment (6-mer frequency, TF over GST control); with ERG, 1.23 fold enrichment (6-mer frequency, TF over GST control); with ELF1 it was 1.21 fold enrichment (6-mer frequency, TF over GST control); with EHF, 1.2 fold enrichment (6-mer frequency, TF over GST control). Moreover, the binding signal was 1.19 fold enrichment (6-mer frequency, TF over GST control) with SPI1; 1.1 fold enrichment (6-mer frequency, TF over GST control) in the test with SPIB; 1.26 fold enrichment (6-mer frequency, TF over GST control) with ELK3.

For ACAGGA, the binding signal in the test with FLI1 is 1.15 fold enrichment (6-mer frequency, TF over GST control); with ELK1, 1.08 fold enrichment (6-mer frequency, TF over GST control); with GABPA it was 1.13 fold enrichment (6-mer frequency, TF over GST control); in the test with ERG, 1.22 fold enrichment (6-mer frequency, TF over GST control); in the test with ELF1, 1.04 fold enrichment (6-mer frequency, TF over GST control); with EHF it was 1.12 fold enrichment (6-mer frequency, TF over GST control). The binding signal in the test with SPI1 was 1.34 fold enrichment (6-mer frequency, TF over GST control); in the test with SPIB, 1.22 fold enrichment (6-mer frequency, TF over GST control); with ELK3, 1.04 fold enrichment (6-mer frequency, TF over GST control).

For the origin of these results see paper PMC7862700, “An all-to-all approach to the identification of sequence-specific readers for epigenetic DNA modifications on cytosine”.
